Assay outcomes: PubChem, National Center for Advancing Translational Sciences (NCATS)
D1 antagonist: human D1 dopamine receptor antagonism. P21728. HEK293 TREx D1 cells, calcium flux, dopamine EC80; hits give low values. activity change, negative = inhibition, % at 10 µM. 3.2% of 360,000 active. AID 504652; in the data active = activity change below about -30%
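Cells carrying a force-coupled, tetracycline-inducible human D1 receptor report calcium flux. Each well gets a 10 s baseline, compound with 180 s monitoring, then an EC80 dopamine stimulus with a second 180 s kinetic read.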
TRHR PAM: TRH receptor (human) allosteric enhancement; enhancement, % at 2 µM; 0.66% of 360,000 active; AID 493056; TRHR cells, fluo-8 calcium fluorescence, EC20 TRH enhancement; P34981; in the data active = enhancement above about 30%
Target sequence (P34981 whole entry, looked up): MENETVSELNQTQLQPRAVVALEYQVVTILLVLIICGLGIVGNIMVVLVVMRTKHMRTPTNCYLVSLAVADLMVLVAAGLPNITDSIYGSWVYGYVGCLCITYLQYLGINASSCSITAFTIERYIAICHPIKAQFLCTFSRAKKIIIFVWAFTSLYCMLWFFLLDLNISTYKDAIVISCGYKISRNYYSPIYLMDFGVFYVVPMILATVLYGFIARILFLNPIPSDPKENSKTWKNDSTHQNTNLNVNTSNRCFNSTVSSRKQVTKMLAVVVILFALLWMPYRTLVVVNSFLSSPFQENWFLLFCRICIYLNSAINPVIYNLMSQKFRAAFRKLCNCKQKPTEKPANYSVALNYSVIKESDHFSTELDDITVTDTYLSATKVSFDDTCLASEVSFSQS
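TRHR-expressing cells loaded with fluo-8 calcium dye were read kinetically (ex 480/em 530) during compound addition, then stimulated with an EC20 of TRH (10 nM final). Enhancement of the Gq-mediated intracellular calcium response was scored.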
D1 agonist: human D1 receptor agonism | 1% of 360,000 active | HEK293 T-REx D1 cells, calcium flux, agonist mode | P21728 | activation, % at 2 µM
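Agonism was scored from calcium flux recorded over 180 s (1 read/s) after pintool compound addition, following a 10-cycle baseline. Cells were inducible force-coupled HEK293 TREx D1, plated overnight at 30 C and loaded with no-wash calcium dye.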
TRHR agonist: activates the human TRH receptor; TRHR cells, calcium flux fluo-8, FDSS agonist mode; 0.18% of 360,000 active; P34981; activation, % at 2 µM
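Fluo-8-loaded TRHR cells; 10 s baseline, compound added, kinetic Ca2+ fluorescence read 1/s, agonist mode.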
D1 PAM: enhances dopamine response at the human D1 receptor. 0.036% of 360,000 active. AID 504651. potentiation, % at 10 µM. P21728. HEK293 TREx D1 cells, calcium flux, dopamine EC20 potentiation; in the data active = potentiation above about 30%
Numbers stand for hits; - = inactive; . = not tested or not shown. Sampled rows, rich in hits. Any-hit rate of the full collection: about 4.6%. Rule as the data show it, unless noted: active = activation above about 30%; inactive = the rest.

SMILES | D1 antagonist | TRHR PAM | D1 agonist | TRHR agonist | D1 PAM
O=c1c(N2CCN(c3cccc(Cl)c3)CC2)csc2ccccc12 | - | - | - | - | -
COc1ccc2[nH]c3nc(SCC(=O)Nc4cccc(NC(C)=O)c4)nnc3c2c1 | - | - | - | - | -
O=C(NCc1cccc(F)c1)c1ccccc1NC(=O)c1nsc2ccccc12 | - | - | - | - | -
COc1ccccc1N1CCN(CC(=O)c2ccc3ccn(C(C)=O)c3c2)CC1 | -76 | - | - | - | .
CCOC(=O)c1sc(NC(=O)c2cccc(S(=O)(=O)N(CC)CC)c2)cc1C | - | - | - | - | -
Cc1nn(-c2ccccc2)c(Cl)c1C(=O)OC(C)C(=O)Nc1ccc2c(c1)OCO2 (stereo not given) | -71 | - | - | - | -
CCc1ccccc1-n1nnc(-c2nsc(NC(=O)c3ccc(C)c(C)c3)n2)c1C | - | - | - | 34 | -
CC(NC(=O)c1ccc(Br)cc1Br)c1ccccc1 (stereo not given) | - | - | - | - | -
COc1ccc(Cn2c(N)c(C#N)c3nc4ccccc4nc32)cc1 | - | - | - | - | -
O=C(/C=C/c1ccc(Cl)cc1Cl)Nc1ccc(CN2CCOCC2)cc1 | -38.2 | - | - | - | -
Cc1nn(CC(=O)Nc2c(F)c(F)cc(F)c2F)c(=O)c2cccn12 | - | - | - | - | -
CCCCOc1ccc(/C(O)=C2/C(=O)C(=O)N(Cc3cccnc3)C2c2ccncc2)c(C)c1 (stereo not given) | -56.3 | - | - | - | -
CC(=O)Nc1ccc(NC(=O)C(Cc2ccccc2)NS(=O)(=O)c2ccc3c(c2)oc(=O)n3C)cc1 (stereo not given) | - | - | - | - | -
Cc1cccc(C(=O)Nc2ccc(C(=O)OCc3cc(=O)n4nc(CC(C)C)sc4n3)cc2)c1 | - | - | - | - | -
COc1cccc(CN2CCNC(=O)C2CC(=O)NCCn2ccc3ccccc32)c1OC (stereo not given) | -85 | - | - | - | -
O=CN1CCCN(Cc2nc(Cc3ccccc3F)no2)CC1 | - | - | - | - | -
O=S(=O)(c1ccc(-c2ccccc2)cc1)N1CCCCC1 | -35 | - | - | - | -
Cc1cc2c(s1)c1cnn(Cc3ccc4ccccc4c3)c(=O)c1n2C | - | - | - | - | -
Cc1cc(C(=O)Cn2nnc3ccccc3c2=O)c(C)n1Cc1cccs1 | - | 31.8 | - | - | -
COc1ccc(-c2nn(-c3ccccc3)cc2C(=O)Nc2ccc(C(=O)O)cc2)cc1 | - | - | - | - | -
O=C(O)CN1C(=O)/C(=C\c2ccccc2OCc2ccc(Cl)cc2Cl)SC1=S | - | - | 34.9 | - | -
Cc1ccc(/C=C/c2nc3ccccc3[nH]2)cc1 | - | - | - | - | -
CC(=O)c1c(C)[nH]c(C(=O)N2c3ccccc3CC2C)c1C (stereo not given) | -41 | - | - | - | -
O=C(O)CC(NS(=O)(=O)c1ccc(Br)s1)c1ccccc1 (stereo not given) | - | - | - | - | -
Cc1ccc2c(c1)c1c3n2CCN(C(=O)CCl)C3CCC1 (stereo not given) | -45 | - | - | - | -
SMILES | D1 antagonist | TRHR PAM | D1 agonist | TRHR agonist | D1 PAM
Cc1ccc(NC(=O)C2C3C=CC4(O3)C2C(=O)N(CCCN2CCCCC2)C4C(=O)NC2CCCCC2)cc1C (stereo not given) | - | - | - | - | -
Cc1nc2ccc(NC(=O)CCS(=O)(=O)c3ccc(Cl)cc3)cc2s1 | -36 | - | - | - | -
CCOc1c(Cl)cc(CNc2ccc3[nH]c(=O)[nH]c3c2)cc1OC | - | - | - | - | -
O=C(O)c1cccc2c3c([nH]c12)CCCC3 | -30 | - | - | - | -
CCN(CC)c1ccc2cc(-c3nc4ccccc4[nH]3)c(=O)oc2c1 | -77 | - | 547 | 207 | -
COc1ccc(Cn2c(CO)cnc2SCC(=O)NCc2ccco2)cc1 | - | - | - | - | -
COc1ccc(NC(=O)CCS(=O)(=O)c2ccc3nc(C)sc3c2)cc1OC | - | - | - | - | -
CCOC(=O)N1CCN(C(=O)c2c[nH]c3ccc(S(=O)(=O)N(C)c4cccc(C)c4)cc3c2=O)CC1 | - | - | - | - | -
O=S(=O)(Cc1ccccc1Cl)N1CCN(Cc2ccc3c(c2)OCO3)CC1 | -34 | - | 41 | - | -
Cc1ccc(O)c(NC(=O)c2cc(-c3ccccc3Cl)on2)c1 | -33 | - | - | - | -
CC(=O)OC1CC(C)N(C(=O)c2ccccc2)c2ccc(C)cc21 (stereo not given) | - | - | - | - | -
Cc1ccc(NC(=O)c2sc3nc(C)cc(C)c3c2N)cc1 | - | - | - | - | -
Cc1c(CNC2CCCCC2)c(C(=O)O)c(C)n1Cc1ccccc1F | - | - | - | - | -
O=C(NCCc1ccc(F)cc1)C(=O)NCC1CCCN1S(=O)(=O)c1cccs1 (stereo not given) | - | - | - | - | -
Cc1cccc(NC(=S)NC2CC3CCCC(C2)N3CC(C)C)c1 (stereo not given) | -59 | - | - | - | -
COc1ccc(C2=C/C(=C\c3cccc(OC(C)=O)c3)C(=O)O2)cc1 | -31 | - | 81 | - | -
N#Cc1ccc(C(=O)NCc2ccc3c(c2)CCN3C(=O)c2ccc(F)cc2)cc1 | -33.3 | - | - | - | -
COC(=O)c1cc2occc2n1CC(=O)Nc1ccc(N(C)C)cc1 | - | - | - | - | -
O=C(Nc1ccc(Cl)cc1)Nc1ccccc1CC[N+](=O)[O-] | -39 | - | 35 | - | -
CN(CC(=O)Nc1ccccc1Cl)CC(=O)c1c(N)n(Cc2ccccc2)c(=O)n(C)c1=O | -31.8 | - | - | - | -
CCOC(=O)C(=O)Nc1ccc(Oc2ccccc2)cc1 | -33.5 | - | - | - | -
COc1cccc(CNC(C)(C)CO)c1OCc1ccc(Cl)cc1 | - | - | - | - | .
CCOC(=O)N1CCc2c(sc(NCc3ccc(N(C)C)cc3)c2C(=O)Nc2ccccc2OCC)C1 | - | - | - | - | -
Cc1cccc(S(=O)(=O)C(C#N)c2nc3ccccc3nc2N2CCCC2)c1 (stereo not given) | - | - | 34 | - | -
O=C(CSc1nc(=O)[nH]c2c1CCCC2)NCc1ccc(Cl)cc1 | . | - | - | - | -
SMILES | D1 antagonist | TRHR PAM | D1 agonist | TRHR agonist | D1 PAM
Cc1cc(C)cc(NCc2cc(=O)oc3cc(-c4ccccc4)c(O)cc23)c1 | - | - | - | - | -
CC(C)/C=C/C(=O)N1CCCC(N2CCN(c3ccccc3F)CC2)C1 (stereo not given) | -46 | - | - | - | -
CC1CCN(S(=O)(=O)c2ccc3c(ccc(=O)n3CC(=O)Nc3cccc(F)c3)c2)CC1 | - | - | - | - | -
O=C(c1cc([N+](=O)[O-])ccc1N1CCOCC1)N1CCOCC1 | -42 | - | - | - | -
Cc1ccc(NS(=O)(=O)c2ccc(C(=O)NCC(c3ccco3)N(C)C)cc2)cc1 (stereo not given) | -31 | - | 53 | - | -
CCOc1ccccc1-n1nnnc1SCc1nc2ccccc2s1 | -31.3 | - | - | - | -
CC(=O)c1c(C)oc2c(Cl)cc(NS(=O)(=O)c3ccc(Cl)cc3)cc12 | - | - | - | - | -
CCOC(=O)c1sc(NC(=O)c2cccc(S(=O)(=O)N3CCN(C)CC3)c2)cc1C | -35 | - | - | - | -
COc1ccccc1CC(=O)NCCc1ccccc1 | - | - | - | - | -
COc1ccc(C)cc1S(=O)(=O)NC1CCCCCC1 | - | - | - | - | -
COc1cccc(CC(=O)OCC(=O)NNC(=O)c2ccc(Br)cc2)c1 | -33 | - | - | - | .
